According to the supplement of paper PMC10811239:

system: LEGO organoid PTN (PTEN-/-; TP53-/-; NF1-/-); assay: bioluminescence (viable cell) signal fold change after vs before treatment, normalised to DMSO (ratio); higher = more tumour cell growth / less inhibition; conditions: 10 µM; treatment time 6 days
Protocol: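 Luc2-labelled iPSC-derived glioblastoma-like organoids (LEGOs, genotypes PT = PTEN-/-;TP53-/-, PTCC = plus CDKN2A/B-/-, PTN = plus NF1-/-) were treated with 10 uM drug for 6 days (applied every other day) at 37 C. Bioluminescence imaging was done before treatment and 2 days after the last dose. BLI signals were normalised to the DMSO control on the same day and then to the pre-treatment signal (N=3).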

SMILES	bioluminescence
Cc1n[nH]cc1-c1cc2[nH]c([C@@H]3CC4CCN3CC4)nc(=O)c2s1 [Simurosertib]	1.05
NCC1(CC(=O)O)CCCCC1 [Gabapentin]	0.585
CC(C)C[C@H]1C(=O)N2CCC[C@H]2[C@]2(O)O[C@](NC(=O)[C@@H]3C[C@@H]4c5cccc6[nH]cc(c56)C[C@H]4N(C)C3)(C(C)C)C(=O)N12.CC(C)[C@@]1(NC(=O)[C@@H]2C[C@@H]3c4cccc5[nH]cc(c45)C[C@H]3N(C)C2)O[C@@]2(O)[C@@H]3CCCN3C(=O)[C@H](Cc3ccccc3)N2C1=O.CC(C)[C@H]1C(=O)N2CCC[C@H]2[C@]2(O)O[C@](NC(=O)[C@@H]3C[C@@H]4c5cccc6[nH]cc(c56)C[C@H]4N(C)C3)(C(C)C)C(=O)N12.CCC(C)[C@H]1C(=O)N2CCC[C@H]2[C@]2(O)O[C@](NC(=O)[C@@H]3C[C@@H]4c5cccc6[nH]cc(c56)C[C@H]4N(C)C3)(C(C)C)C(=O)N12.CS(=O)(=O)O [Dihydroergotoxine mesylate]	1.88
CCN(C)C(=O)Oc1cccc([C@H](C)N(C)C)c1.O=C(O)[C@H](O)[C@@H](O)C(=O)O [Rivastigmine tartrate]	1.33
COc1ccc(C(CN(C)C)C2(O)CCCCC2)cc1.Cl (configuration not stated) [Venlafaxine hydrochloride]	1.33
CCOC(=O)c1cncn1[C@H](C)c1ccccc1 [Etomidate]	2.17
Cc1cccc([C@H](C)c2cnc[nH]2)c1C.Cl [Dexmedetomidine HCl]	0.581
CC[C@@H](C(N)=O)N1CCCC1=O [Levetiracetam]	0.81
O=C(O)CCCc1ccc(N(CCCl)CCCl)cc1 [Chloroambucil]	1.36
CCC1(c2ccc(N)cc2)CCC(=O)NC1=O (configuration not stated) [Aminoglutethimide]	1.07
CN(C)C(=O)Oc1ccc[n+](C)c1.[Br-] [Mestinon]	0.642
CN[C@@H]1C[C@H]2O[C@@](C)([C@@H]1OC)n1c3ccccc3c3c4c(c5c6ccccc6n2c5c31)C(=O)NC4 [Staurosporine]	0
CC(C)c1cccc(C(C)C)c1O [Propofol]	1.2
CCN(C)C(=O)Oc1cccc([C@H](C)N(C)C)c1 [Rivastigmine]	1.18
NCC(CC(=O)O)c1ccc(Cl)cc1 (configuration not stated) [Baclofen]	1.95
COc1cc2c(cc1OC)[C@@H]1CC(=O)[C@@H](CC(C)C)CN1CC2.COc1cc2c(cc1OC)[C@H]1CC(=O)[C@H](CC(C)C)CN1CC2 [Tetrabenazine]	0.557
Cl.Cn1c(CCCC(=O)O)nc2cc(N(CCCl)CCCl)ccc21 [Bendamustine hydrochloride]	1.14
